Screening results deposited in PubChem by several laboratories.
Only some compounds are listed: those with a hit (about 27% of all), similar ones and a draw of the others.
CYP2C9 inhib: blocks human cytochrome P450 2C9; P11712; CYP2C9 Supersomes, luciferin-H conversion, luminescence; inhibition, % at 5 µM; 96,000 compounds, 20% hits;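 active means blocking of liver enzyme CYP2C9 beyond about 50% at 5 µM, limit read from the data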
CYP2C9 activ: activators of human CYP2C9; P11712; recombinant CYP2C9, luciferin-H conversion, luminescence; hits give high values; factor 1 = untreated enzyme, 0 = blocked; activation factor at 5 µM; 96,000 compounds, 1.4% hits; AID 1024;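 active means activation factor of 2 or more for CYP2C9 at a 5 µM dose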
CYP2C19 inhib: human CYP2C19 inhibition | P33261 | CYP2C19 Supersomes, luciferin-H EGE luminescence, 30 min | inhibition, % at 5 µM | 96,000 compounds, 21% hits;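 active means CYP2C19 inhibition above a set limit at 5 µM in the primary screen, cut at about 50% in these data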
Cav32 inh: inhibitors of human Cav3.2 T-type calcium channel; O95180; Cav3.2-expressing cells, Fluo-4 calcium fluorescence FDSS; hits give low values; B-score at 10 µM; 100,000 compounds, 4% hits;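 active means single-dose well whose peak fluorescence ratio is a statistical outlier from its plate by either plate-standardised score or position-corrected B-score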
CYP2C19 act: cytochrome P450 2C19 (human) activation; P33261; recombinant CYP2C19, luciferin-H EGE luminescence; hits give high values; 0 = fully inhibited enzyme, 1 = untreated enzyme; activation factor at 5 µM; 96,000 tested, under 10 active;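 active means activation factor of at least 2 at 5 µM in the primary screen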
Hits are given with their value; - = inactive; . = not tested or not shown.

SMILES	CYP2C9 inhib	CYP2C9 activ	CYP2C19 inhib	Cav32 inh	CYP2C19 act
CN(C)c1ccc(NC(=O)COC(=O)CCC(=O)c2ccc(F)cc2)cc1	81	-	90	-	-
O=C(C1CCCN(Cc2ccncc2)C1)N1CCc2ccccc2C1 (stereo unspecified)	66.8	-	95.6	-	-
COC(CNC(=O)c1cc(C)nn1-c1ccccc1)OC	-	-	-	-	-
CCCCNc1ccccc1C(=O)OCC(=O)Nc1ccc(S(N)(=O)=O)cc1	86	-	-	-	-
CCCn1c(SCC(=O)NC)nnc1C(C)C	-	-	-	-	-
O=C(NCc1nc2ccccc2[nH]1)C1=C[C@@H](c2ccc3c(c2)OCO3)C[C@@H](OCc2ccc(CO)cc2)O1	.	.	.	-	.
CCOC(=O)c1sc2nc(CC(=O)OC)nc(NCc3ccc(Cl)cc3)c2c1C	-	-	-	-	-
Cc1ccc(-c2nc(NC(=O)CSc3nnc4scc(-c5ccccc5)n34)ns2)cc1	.	.	.	-	.
COc1ccc(-n2c(=O)c3ccccc3n(CC(=O)NC3CCCCC3)c2=O)cc1	-	-	-	-	-
COc1ccc(-n2cnnc2SCc2cnc(-c3ccccc3)s2)cc1	-	-	66	-	-
Cc1cc(C)n(CCO)c(=O)n1	-	-	-	-	-
CCOC(=O)CNC(=O)CSc1nc2sc(C)c(C)c2c(=O)n1C	50.4	-	70.5	-	-
CCCCCCN(C(=O)CCCCCN1C(=O)NC(c2ccc(-c3ccccc3)cc2)C(C(=O)OCc2ccccc2)=C1C)C(C(=O)NCCCC)c1ccc(O)c(C(=O)OC)c1 (stereo unspecified)	.	.	.	-	.
COc1ccc(NC(=O)c2c(C(F)(F)F)nn(C)c2SCc2ccccc2Cl)cc1	87	-	-	-	-
N#Cc1c(NC(=O)COC(=O)C2CC3C=CC2C3)oc(-c2ccccc2)c1-c1ccccc1 (stereo unspecified)	71	-	-	-6	-
O=C(O)c1cnc(-c2ccccc2)nc1Sc1ccc(Cl)cc1Cl	53	-	-	-	-
O=C(O)COc1c(F)c(F)c(C(F)(F)F)c(F)c1F	-	-	-	-	-
Cc1onc(-c2ccccc2)c1C(=O)Nc1ccccc1N1CCOCC1	81	-	99	-	-
C=CCn1c(SCC(=O)Nc2nc(C)cs2)nnc1C(C)NC(=O)c1ccccc1Cl (stereo unspecified)	.	.	.	-	.
Nc1c(S(=O)(=O)c2cccc(Cl)c2)c2nc3ccccc3nc2n1/N=C/c1ccc(O)c(O)c1	-	-	-	-	-
CC(C)OC(=O)c1nnc(Cc2ccc(F)cc2)o1	-	-	89.1	-	-
CC(=O)c1c(C)[nH]c(C(=O)NCCN2CCC(C)CC2)c1C	-	-	-	-	-
Cc1ccc(C)c(N2CCN(C(c3ccc(N(C)C)cc3)c3nnnn3C(C)(C)C)CC2)c1 (stereo unspecified)	.	.	.	-5.5	.
Clc1ccc2c(c1)C1OCCC1C(c1ccco1)N2 (stereo unspecified)	-	-	-	-	-
COc1ccc(C2=CC(=O)OC3(CCCCC3)O2)cc1	88	-	95	-	-
SMILES	CYP2C9 inhib	CYP2C9 activ	CYP2C19 inhib	Cav32 inh	CYP2C19 act
O=C(c1ccco1)N1CCN(c2ncnc3c2cnn3-c2ccccc2)CC1	-	-	-	-	-
COc1ccc2c(c1OC)C(=O)OC2CC(=O)c1ccc(O)c(O)c1 (stereo unspecified)	-	-	51	-	-
CCCCC(c1nnnn1CC1CCCO1)N1CCN(Cc2ccccc2)CC1 (stereo unspecified)	.	.	.	-	.
CCOC(=O)C1CCN(C(=O)C2CCN(S(=O)(=O)c3cccc4cccnc34)CC2)CC1	-	2.3	-	-	-
CCS(=O)(=O)Nc1c(C)n(C)n(-c2ccccc2)c1=O	-	-	-	-	-
O=C(Nc1ccccc1N1CCOCC1)C1Cc2ccccc2CN1C(=O)c1ccco1 (stereo unspecified)	67	-	51	-	-
Cc1ccc(C2(C)NC(=O)N(Cc3c(C)noc3C)C2=O)cc1 (stereo unspecified)	-	-	53	-	-
CCCC(=O)N1CCCC(c2nc(-c3cccs3)no2)C1 (stereo unspecified)	-	-	-	-	-
CC(Nc1nc(N2CCN(S(C)(=O)=O)CC2)nc2ccccc12)c1ccccc1 (stereo unspecified)	.	.	.	-	.
O=c1c2c3nc4ccccc4nc3n(/N=C/c3cccs3)c2ncn1-c1ccccc1	-	-	-	.	-
CCOC(=O)CSc1nnc(CNC(=O)c2ccc(OC)cc2)n1Cc1ccccc1	-	-	-	-	-
CCOC(=O)N1CCN(S(=O)(=O)c2cccc3nsnc23)CC1	-	-	76	.	-
CC(C)Cc1nc(N2CCN(C(=O)c3ccco3)CC2)c(C#N)c2c1CCC2	98	-	99	-7.9	-
C=CCn1c(SCn2nnc3ccccc3c2=O)nnc1-c1ccc(F)cc1	-	-	99.1	-	-
CC1=C(C/C=C(\C)CCC[C@H](C)CCC[C@H](C)CCCC(C)C)C(=O)c2ccccc2C1=O	.	.	.	-	.
CCOC(=O)N1CCC(N2C(=O)c3ccccc3C2Nc2c(C)cccc2C)CC1 (stereo unspecified)	94	-	95	.	-
Cc1c(NC(=O)CN2C(=O)c3cccc4cccc2c34)c(=O)n(-c2ccccc2)n1C	-	-	-	-	-
O=C(NCCN1C(=O)C2C3C=CC(C3)C2C1=O)Nc1cccnc1 (stereo unspecified)	-	-	-	-	-
COc1ccc(OCCn2c(C)c(/C=N/n3cnnc3)c3ccccc32)cc1	75	-	76	-	-
Cc1ccc(CSCCNC(=O)CSCc2ccc([N+](=O)[O-])cc2)cc1	74.9	-	58.1	-4.27	-
COc1ccc(NC(=O)CSc2nnc(-c3ccccc3Cl)n2Cc2ccco2)c(OC)c1	51	-	55	-	-
Cc1nc2nc(SCC(=O)NCc3ccco3)nn2c(C)c1Cc1c(F)cccc1Cl	88	-	-	-	-
COc1ccc(-n2c(Cc3cccn3C)nnc2SCC(=O)Nc2ccc(C(C)=O)cc2)cc1	-	-	-	-8.4	-
Cc1ccc(NC(=O)c2cc(S(=O)(=O)N3CCCCC3)ccc2N2CCOCC2)cc1F	68	-	-	-	-
Cc1noc(C)c1C(=O)OCC(=O)c1cc(C)n(Cc2ccccc2Cl)c1C	87	-	90	-	-
SMILES	CYP2C9 inhib	CYP2C9 activ	CYP2C19 inhib	Cav32 inh	CYP2C19 act
COc1cc(OC)c(C2CC(=O)N3CN(c4ccccc4C)CSC3=C2C#N)cc1OC (stereo unspecified)	86	-	-	-	-
Cc1cc(C)nc(NC(=O)CSc2nnnn2-c2ccccc2)n1	-	-	52	-	-
CC1CN(C)C(C)CC1NCc1ccc2c(c1)OCO2 (stereo unspecified)	-	-	-	-	-
N#Cc1ccccc1NC(=O)CSc1nnc(-c2ccccc2O)n1-c1ccccc1	64.4	-	-	-	-
Cc1cccc(Cn2cc(SCC(=O)Nc3nccs3)c3ccccc32)c1	60	-	-	-4.6	-
O=C(Nc1ccc(N2CCCC2)cc1)c1ccc(Br)o1	-	-	60.9	-	-
CC(Sc1ccsc1[N+](=O)[O-])C(=O)NCCc1ccc(Cl)cc1 (stereo unspecified)	70	-	57	-	-
Cc1nnc(SCC(=O)Nc2ccc3c(c2)OCO3)o1	-	-	-	-	-
CCOC(=O)N1CCC(N2CCN(S(=O)(=O)c3ccc(NC(C)=O)cc3)CC2)CC1	-	-	-	-	-
Cc1onc(-c2ccccc2Cl)c1C(=O)Nc1c(C)n(C)n(-c2ccccc2)c1=O	-	-	-	-	-
